In PubChem BioAssay AID431 (Sanford-Burnham Center for Chemical Genomics, 2006):
About 1,100 (1.7%) of roughly 63,000 compounds were called active. This is one part of a sample in which actives are shown more often than they occur. Entries with a potency or affinity are not part of this list. Values without a mark were called inactive.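 The calls were made as follows: active = compounds whose percent cytotoxicity in the single-dose primary screen, scaled between solvent and toxic-drug controls, exceeds 50; inactive = the rest.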

Experiment: cytotoxicity in KRAS-transformed pancreatic duct cells, primary screen, cell-based, fluorescence, HTS (AID 431);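 also: 0% = DMSO solvent wells and 100% = doxorubicin-treated wells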
Details: HPDE-C7K KRASV12 cells, Alamar Blue viability, 48 h; at 10 µM; hits give high values

SMILES | cytotoxicity
CCCOc1c(OC)cccc1C1CC(=O)Nc2cc3c(cc21)OCO3 (centres undefined) | 9.6%
N#CCSc1nnc2c(Cl)cc(Cl)cn12 | 7.2%
CC1(C)CC(=O)c2cnc(NC(=O)CCc3ccccc3)nc2C1 | -12.6%
CC(C)(C)NC(=O)NC(=O)COC(=O)COc1ccc2c(c1)CCC2 | -4.8%
CCOC(=O)c1[nH]c(C)c(C(=O)NCC2CCCO2)c1C (centres undefined) | 5.6%
CCOC(=O)C1CCN(c2ncnc3c2cnn3-c2ccccc2)CC1 | 2.3%
CCC(=O)Nc1ccc2c(c1)ncn2-c1ccccc1OC | -32.9%
Oc1ccc2ccccc2c1C=NC12CN3CCN(CN(C3)C1)C2 | 0.4%
Cc1cc(C)c(C#N)c(Nc2ccc3c(c2)OCCO3)n1 | 11.2%
COc1cccc(C=NCCNC(=O)c2nonc2N)c1O | -2.1%
O=C(Nc1ccc(Nc2ccccc2)cc1)c1ccco1 | 66.8% (active)
CC1(C)CC(=O)C2=C(C1)Nc1ccccc1NC2c1ccccn1 (centres undefined) | -20%
CCc1nnc(NC(=O)CN2CCN(c3ccccc3OC)CC2)s1 | -2.9%
O=C(Nc1ncc(Cc2ccccc2)s1)C1CCCO1 (centres undefined) | 6.8%
O=C(O)c1ccc(CSc2n[nH]c(-c3ccco3)n2)cc1 | -2.9%
Cc1cccc(NC(=O)c2oc3c(c2C)C(=O)CC(C)(C)C3)n1 | -12.7%
Cc1cc(=S)n(-c2ccccc2)n1C | -7.8%
Cc1cccc(N2CCN(C(=O)COc3cc(=O)n(C)c4ccccc34)CC2C)c1 (centres undefined) | -5.4%
CCCn1c(=N)n(CC(O)COc2cccc(C)c2)c2ccccc21 (centres undefined) | 12.4%
Cc1sc(NC(=O)c2ccco2)c(C(c2ccncc2)N2CCOCC2)c1C (centres undefined) | -8.8%
COc1ccc(/C(O)=C2\C(=O)C(=O)N(c3cc(C)on3)C2c2ccccc2OC)cc1 (centres undefined) | 9.4%
COc1ccc(OCC(O)Cn2c(=N)n(Cc3ccccc3)c3ccccc32)cc1 (centres undefined) | 22.1%

SMILES | cytotoxicity
Cc1nc(NCC2CCCO2)c2oc3ccccc3c2n1 (centres undefined) | 6.5%
CC(C)CNC(=O)c1c(N)n(/N=C/c2cccnc2)c2nc3ccccc3nc12 | 1.6%
Cc1cc(-n2c(SCCC#N)nnc2-c2cccnc2)ccc1Cl | -9.6%
c1cn2cc(-c3ccc4c(c3)OCO4)nc2s1 | 15.3%
COc1cccc(CN2CCNC(=O)C2CC(=O)O)c1OC (centres undefined) | -4.6%
CCCCOCCCNC(=O)COc1ccccc1 | -4%
CCn1c(=O)cc(OCC(=O)Nc2cc(C)ccn2)c2ccccc21 | -3.3%
Clc1ccccc1CSc1ncccn1 | -6%
COc1ccc(-c2cc(C(F)F)n3ncc(C(=O)N4CCN(C(=O)c5ccco5)CC4)c3n2)cc1 | 5.6%
c1csc(C2C3=C(Nc4ncnn42)c2ccccc2OC3)c1 (centres undefined) | 8.9%
Cc1n[nH]c(C)c1S(=O)(=O)Nc1ccc2c(c1)OCCO2 | 4.3%
O=C(Nc1ccc(C(F)(F)F)cc1Cl)c1ccc(Cn2cc(Br)cn2)o1 | 124% (active)
CCC(c1nnnn1Cc1ccco1)N(Cc1ccccc1OC)Cc1cc2cc(C)ccc2[nH]c1=O (centres undefined) | -7.4%
COc1ccccc1/C=N/n1cnnc1 | -11.3%
Cc1ccc(Nc2nc(N)nc(CN3CCN(C)CC3)n2)cc1C | -27.5%
CCc1cccc(CC)c1N(COC)C(=O)Cn1c(CO)nc2ccccc21 | -6.1%
CCc1cc(-c2[nH]ncc2-c2ccc3c(c2)OCO3)c(O)cc1O | 64.9% (active)
CC(C)C[C@H](N)c1nnc(S(=O)(=O)Cc2cccc(F)c2)o1 | -7.4%
Cc1cc(-c2nn3c(-c4ccccc4)nnc3s2)c2ccccc2n1 | -2.8%
C=CCn1c(SCC(=O)Nc2cc3oc4ccccc4c3cc2OC)nnc1-c1cnccn1 | 50.9% (active)
COc1ccc(S(=O)(=O)N2CCN(c3ncnc4c(-c5ccccc5)nsc34)CC2)cc1 | -20.8%
Cn1nnnc1SCCNC/C=C/c1ccccc1 | 14.4%

SMILES | cytotoxicity
CCOCCOC(=O)c1[nH]c2c(c1C)C(=O)CC(c1ccc(N(C)C)cc1)C2 (centres undefined) | 5.2%
C=CCn1c(SCC(=O)Nc2ccc(C(=O)OCC)cc2)nnc1-c1cccs1 | -6.9%
Brc1ccc2ncnc(Nc3ccc(N4CCOCC4)cc3)c2c1 | -4.9%
O=S(=O)(NCCO)c1cccc2cccnc12 | -9.3%
COc1ccc(/C=N/n2c(N)nc3ccccc32)cc1OC | -9.4%
CCC(CC)C(=O)NCCc1cc2c(OC)ccc(OC)c2[nH]c1=O | 7.1%
Cc1ccc(-n2c(=O)c(C#N)cc3c(=O)n4ccccc4nc32)cc1 | 69.7% (active)
O=C(c1c(Cl)nc2sccn12)N1CCN(c2cccc(Cl)c2)CC1 | 64.5% (active)
Oc1ccc(Nc2nc(-c3ccc(O)cc3)cs2)cc1 | 84.1% (active)
O=C(c1cccs1)N1CCC(c2nc3c(nnn3Cc3ccccc3)c(=O)[nH]2)CC1 | -36%
COc1ccc(-c2coc3c(CN4CCCCC4)c(O)c(CN4CCCCC4)c(O)c3c2=O)cc1 | 54.7% (active)
Cc1ccc(C)c(Cn2c(C(C)O)nc3ccccc32)c1 (centres undefined) | -16.7%
CN(C)c1ccc2c(c1)OC(N)=C(C#N)C2c1cccc(F)c1 (centres undefined) | 55.5% (active)
N#Cc1cc2c(nc1SCC(=O)Nc1sc3c(c1C#N)CCC3)CCCCC2 | 23%
O=C(NCCc1ccccc1)c1ccnc(/C=N/O)c1 | -14.3%
COc1ccc2nc(-c3ccccc3)[nH]c2c1 | -5.2%
CC(=O)NCc1nc2ccccc2n1Cc1ccccc1C | -2.6%
COc1ccc(S(=O)(=O)C(C#N)c2nc3ccccc3nc2N2CCCC(C)C2)cc1 (centres undefined) | 60.2% (active)
CCn1c(SCC(=O)Nc2oc(-c3ccccc3)c(-c3ccccc3)c2C#N)nnc1-c1ccco1 | 29.1%
Cc1ccc(CNC(=O)CCS(=O)(=O)c2ccc(Br)s2)o1 | -4.2%
